Measured values as given in PubChem BioAssay (NCI).
The panel holds about 83,000 compounds, 20% with a hit somewhere; the sample as a whole holds those more often.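 Note: values are percent growth. 100 is the growth of untreated cells, values between 100 and 0 indicate rising inhibition; between -100 and 0 indicates cell death.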 A number with no mark means an inactive call. Activity calls are given as the source filed them. The calls were made as follows: active = growth percent below 10; inactive = the rest.

Experiments:
Test in all cases: NCI-60 one-dose screen, 48 h (100 = growth as untreated, 0 = no growth, -100 = all killed)
Settings in all cases: 10 µM unless noted
[1] = tested on: DU-145 prostate
[2] = tested on: K-562 leukemia
[3] = tested on: MALME-3M melanoma
[4] = tested on: MDA-MB-231 breast
[5] = tested on: RXF 393 renal
[6] = tested on: SF-268 CNS
[7] = tested on: SF-295 CNS
[8] = tested on: SF-539 CNS
[9] = tested on: UACC-257 melanoma
[10] = tested on: M14 melanoma

SMILES	growth [1]	growth [2]	growth [3]	growth [4]	growth [5]	growth [6]	growth [7]	growth [8]	growth [9]	growth [10]
N#Cc1c(-c2ccccc2)cc(-c2ccccc2)n(CCCC(=O)Nc2ccccc2N)c1=O	87.4%	20.2%	47.4%	69.9%	55.8%	59.5%	35.1%	52.5%	78.2%	39.8%
CCOc1ccccc1Cn1ccnc1CCc1c(Cl)c(O)cc(O)c1C(=O)OC	104%	94.7%	91.8%	96.7%	108%	102%	95.2%	103%	93.7%	95.2%
CCOC(=O)[C@@H]1CSC(CC)=C(C(=O)O)N1	118%	8.66% (active)	104%	105%	109%	116%	111%	93.4%	89.1%	98.6%
COC(=O)[C@]1(C)CCC[C@]2(C)[C@H]3C[C@H]4C(C(C)C)=C[C@]3(CC[C@H]21)[C@@H]1C(=O)CC[C@H](OCCC#N)[C@@H]14	89.2%	89.9%	85.9%	73.9%	55.5%	74.3%	77.7%	91.7%	99.1%	82.5%
COc1ccc(/C=C(\C#N)n2nnc3cc(Cl)ccc32)cc1	-14.9% (active)	8.41% (active)	34.6%	-56.3% (active)	-55.2% (active)	27.6%	-20.9% (active)	-60.5% (active)	53%	-19.1% (active)
Cc1ccc(NC(=O)c2sc3nc(C)c(Br)c(C)c3c2N)cc1	66.6%	95.5%	53.8%	55.3%	43.3%	49%	60%	65.1%	90.3%	79%
CCOC(=O)C1=C(C)NC(=O)NC1c1c(Cl)n(CCCl)c2ccccc12 (stereo not given)	107%	99.3%	94.4%	105%	98.1%	88%	95.3%	97.2%	92.7%	98.2%
COc1cc2c(c(OC)c1OC)CCC(c1cccc(C(=O)Nc3cccc(Cl)c3)c1)O2 (stereo not given)	81%	38.2%	75.2%	25.7%	66.9%	72.1%	65%	77.6%	74.5%	62.1%
COc1ccc(C(C)=O)cc1S(=O)(=O)Nc1c(N)nc(SC)[nH]c1=O	107%	93%	96.4%	111%	107%	96.1%	98.1%	108%	103%	94.8%
CC(=O)O[C@H]1CC2CCC3C(CC[C@@]4(C)C3C[C@H]([N+]3(C)CCCCC3)[C@@H]4OC(C)=O)[C@@]2(C)C[C@@H]1N1CCCCC1 (stereo not given in full)	120%	104%	121%	91%	113%	115%	96.4%	110%	98%	106%
Cc1nc2sc(C(=O)Nc3ccc(Br)cc3)c(N)c2cc1C(O)c1ccccc1 (stereo not given)	81.7%	12.1%	63.9%	57.9%	86.6%	75.8%	69.5%	66.7%	61.8%	38.9%
CC(=O)c1c(C)nc(SCC(=O)Nc2cccc(O)c2)n1-c1ccc(Cl)cc1	103%	105%	90.8%	82.1%	92%	96.2%	97.4%	105%	101%	94.4%
CC(=O)Oc1ccc(N2C(=O)C(Cl)=C(Nc3cccc(C(F)(F)F)c3)C2=O)cc1	101%	90.4%	102%	95.3%	87%	94.3%	102%	96.5%	97.1%	105%
COc1cc2cc(NCc3cccc(Cl)c3)nc(C)c2cc1OC	62.8%	8.28% (active)	80.6%	41.6%	40.3%	41.3%	26.1%	5.02% (active)	69.8%	29.4%
O=C(O)c1cn(C2CC2)c2cc(N3CCN(C(=O)N(c4ccccc4)c4nc(-c5ccccc5)cs4)CC3)c(F)cc2c1=O	15.4%	9.77% (active)	2.79% (active)	-48% (active)	8.65% (active)	19%	-0.773% (active)	-7.39% (active)	1.71% (active)	17.7%
N#Cc1c(-c2ccccc2)cc(-c2ccc(Nc3nc(Nc4ccc(Cl)cc4)nc(Nc4ccc(Cl)cc4)n3)cc2)nc1N	34%	32.6%	-68.1% (active)	-31.2% (active)	-44.5% (active)	51.9%	75.5%	-53.9% (active)	-12.1% (active)	2% (active)
CC/C=C\C[C@H](O)C/C=C1/C(=O)C=C[C@@H]1C/C=C\CCCC(=O)N(C)C	16.4%	5.58% (active)	8.29% (active)	18.3%	-65.1% (active)	16.6%	-1.42% (active)	14.7%	-9.75% (active)	5.92% (active)
Nc1nc2ccc(-c3nc4ccc5[nH]ncc5c4c4c3CCCC4)cc2s1	111%	94.9%	94.5%	106%	109%	98.8%	108%	106%	88.1%	101%
O=C(Nc1nc2cc(C(=O)N3CCN(C(c4ccccc4)c4ccccc4)CC3)ccc2o1)c1ccc(NC2CCCCC2)c([N+](=O)[O-])c1	61.9%	47%	68.7%	75%	74.9%	58.2%	42.1%	59.9%	62.2%	58.2%
O=C(Nc1nc(-c2ccc(Cl)cc2)nc2c1sc(=S)n2-c1ccccc1)C(F)(F)F	37.5%	57.2%	21.2%	37.5%	29%	36.1%	7.16% (active)	8.63% (active)	51.1%	40.3%
O=C(N/N=C/c1c(Cl)cccc1Cl)c1cccnc1Nc1cccc(C(F)(F)F)c1	49.3%	73.9%	54.3%	55.9%	68.1%	39.3%	28.8%	34.1%	56%	37.3%
COc1cc2ncnc(Nc3ccc(F)c(Cl)c3)c2cc1OCC(=O)N1CCN(c2ccccc2)CC1	62.9%	85.2%	96.3%	90.5%	81.2%	82.6%	93.4%	104%	107%	99.4%

SMILES	growth [1]	growth [2]	growth [3]	growth [4]	growth [5]	growth [6]	growth [7]	growth [8]	growth [9]	growth [10]
Fc1cnccc1C1CC(c2ccc(N3CCNCC3)cc2)=NN1 (stereo not given)	107%	77.9%	93.4%	84.6%	105%	107%	98%	104%	83.1%	95.9%
CCOC(=O)c1nn(-c2ccc(S(N)(=O)=O)cc2)c2nc(C)cc(=O)n12	108%	102%	106%	102%	104%	103%	103%	97.8%	112%	104%
COc1ccc(/C=N/NC(=O)c2ccc(-n3cc(-c4ccccc4)nn3)cc2)cc1OC	103%	93.2%	77.8%	103%	110%	93.8%	97.7%	102%	103%	82.5%
O=C(CN1CCOCC1)Nc1nc(-c2cc3ccccc3oc2=O)cs1	106%	96.3%	102%	93.6%	109%	90.1%	101%	97.6%	106%	101%
O=C(Nc1ccc(Oc2cccc(F)c2)c(Cl)c1)c1cccnc1	21.8%	16.2%	47.2%	60.2%	13.5%	53.7%	40.1%	4.06% (active)	56.1%	15.9%
O=C1c2c(c3c4ccccc4[nH]c3c3ccc4ccccc4c23)C(=O)N1CCN1CCOCC1	39.7%	10.9%	44.5%	69.5%	18%	56.8%	29.1%	51.7%	79.7%	36.8%
COC(=O)CC[C@H](C)[C@H]1CC[C@H]2[C@@H]3CC[C@@H]4CC5(CC[C@]4(C)[C@H]3CC(=O)[C@]12C)Nc1ccccc1NC5=NC(C)(C)C (stereo not given in full)	90.2%	42.2%	109%	86.7%	84.7%	84.1%	84%	90.8%	77.2%	84.9%
COc1ccc(C2=Nc3c(N)nc(N)nc3NC(c3cccc(Nc4ccnc5cc(C(F)(F)F)ccc45)c3)C2)cc1 (stereo not given)	75.5%	13.2%	78.3%	70.8%	54%	69.7%	78.9%	87.1%	87.8%	67.2%
CS(=O)(=O)Nc1cc(-c2ccc3ncnc(Nc4ccc5c(cnn5Cc5cccc(F)c5)c4)c3c2)cnc1Cl	16.2%	19.4%	-36.1% (active)	1.43% (active)	-25.7% (active)	1.24% (active)	6.42% (active)	-16.6% (active)	20.2%	1.49% (active)
NS(=O)(=O)c1ccccc1NC(=O)Nc1nc2ccccc2s1	106%	97.5%	91.9%	97%	98.4%	98.1%	94.6%	95.8%	102%	93.5%
COC(=O)c1c(C)nc(C)c2c1C(=O)C(Br)=C(NCc1ccccc1)C2=O	38%	21%	-75.4% (active)	14.8%	52.4%	33%	30.1%	7.13% (active)	-7.87% (active)	14%
COc1ccc(-c2nn(-c3cccc(Cl)c3)cc2-c2cc(-c3ccc(Br)cc3)nc(N)n2)cc1	107%	94.2%	102%	81.9%	111%	101%	99.1%	103%	104%	92.8%
CCSc1nc2scc(C)c2c(=O)[nH]1	105%	99.9%	106%	104%	112%	100%	99.2%	99.2%	105%	107%
CC(C)Cn1cnc2c(=O)[nH]c(N)nc21	109%	99.9%	98.3%	114%	94.4%	106%	99.2%	104%	84.1%	105%
CC/C(=C(/c1ccc(Cl)cc1)c1ccc(OCCN(C)C)cc1)c1ccc(Cl)cc1	77.7%	16%	73.9%	83.3%	68.5%	77.4%	69.7%	86.2%	72.2%	88.1%
Oc1c(Br)cc(Br)c2ccc(Cn3cc(-c4ccc(C(F)(F)F)cc4)nn3)nc12	46.2%	6.39% (active)	16.7%	96.3%	1.8% (active)	85.7%	105%	56.2%	54.9%	48.6%
Cc1cc(=O)oc2cc(OCc3nn4c(Nc5nc6ccccc6s5)c(-c5ccccc5)nc4s3)ccc12	97.7%	-59.3% (active)	93.7%	83.1%	102%	86.1%	90.2%	96.1%	93.9%	100%
Cc1[nH]c(C(=O)Nc2ccccc2OC2CCNCC2)c(Cl)c1Cl	16.4%	-2.5% (active)	-49.5% (active)	-43.4% (active)	-85.4% (active)	39.4%	-20.2% (active)	-94.1% (active)	13.7%	-51.6% (active)
CCC(=O)Oc1ccc(-c2ccccc2)cc1Br	107%	107%	109%	103%	106%	103%	104%	106%	106%	102%
COc1ccc(/C=C/C(=O)c2ccc(Nc3ccnc4cc(Cl)ccc34)cc2)cc1	103%	45%	142%	80.7%	13.5%	100%	77.4%	86.8%	102%	87.8%
CCN(CC)CCn1c2ccc(O)cc2c2sc3cc(O)ccc3c(=O)c21	43.6%	14.8%	15.6%	43.5%	26.6%	42%	17.6%	18.1%	55.4%	19.6%
Nc1nc(N)c(-c2ccc(Cl)c(Cl)c2)c(CBr)n1	83.2%	36.8%	89%	82.2%	90.6%	94%	55.7%	65.4%	68.5%	50.5%
